# Test results reported in PubChem BioAssay (NCATS).
# Records with an inconclusive call do not appear. Calls of active or inactive are those of the source. The call rests on the fitted dose curve; in most records, active means well fitted inhibition curve with a large enough effect; inconclusive means small, poorly fitted or top-dose-only effect; inactive means flat fitted curve, though single readings scatter.
# Assay: qHTS to identify inhibitors of the type 1 interferon - major histocompatibility complex class I in skeletal muscle: primary screen against the NCATS Pharmaceutical Collection (AID 1347407)
# Conditions: human skeletal muscle cells, IFN-b-induced MHC-I HiBiT luminescence, 24 h; series mostly up to 45.9 µM; activity change, negative = inhibition: at the top concentration
# Method in brief: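 Luminescence from HiBiT-tagged endogenous HLA-B*08:01 served as the read-out of IFN-beta-induced MHC class I in CRISPR-engineered C25cl48 myoblasts. Cells received 4 ng/ml IFN-beta plus compound (high final 46 uM, […]) for 24 h.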
# On the % scale 0 is the no-effect control and ±100 the full control effect.
row,Structure (SMILES),"activity change, negative = inhibition"
1,CCOC(=O)[C@H](CCc1ccccc1)N[C@@H](C)C(=O)N1Cc2cc(OC)c(OC)cc2C[C@H]1C(=O)O,-2.63% (inactive)
2,Cc1ccsc1/C=C/C1=NCCCN1C,-10.2% (inactive)
3,CCCC(O)C(CC)CO (configuration not stated),-4.8% (inactive)
4,O=C(O)c1ccccc1C(=O)Nc1ccc(S(=O)(=O)Nc2nccs2)cc1,-4.64% (inactive)
5,CCOC(=O)c1cccnc1,-2.26% (inactive)
6,CC1(C)S[C@@H]2[C@H](NC(=O)C(C(=O)O)c3ccccc3)C(=O)N2[C@H]1C(=O)O (some centres not stated),4.33% (inactive)
7,CC(C)NC[C@@H](O)COc1ccc(CC(N)=O)cc1,-1.25% (inactive)
8,CC(=O)OCC(=O)[C@@]1(O)CC[C@H]2[C@@H]3CCC4=CC(=O)C=C[C@]4(C)[C@@]3(F)[C@@H](O)C[C@@]21C,-46.6% (inactive)
9,CC(=O)Nc1cccc(O)c1,-1.04% (inactive)
10,COc1ccccc1OC(=O)Oc1ccccc1OC,-1.26% (inactive)
11,C[C@@H]1O[C@@H](OC[C@H]2O[C@@H](Oc3c(-c4ccc(O)c(O)c4)oc4cc(O)cc(O)c4c3=O)[C@H](O)[C@@H](O)[C@@H]2O)[C@H](O)[C@H](O)[C@H]1O,15.1% (inactive)
12,O=c1[nH]c(=O)n([C@H]2C[C@H](O)[C@@H](CO)O2)cc1I,1.93% (inactive)
13,CC(C)(C)C(=O)OCOC(=O)[C@@H]1N2C(=O)[C@@H](NC(=O)[C@H](N)c3ccccc3)[C@H]2SC1(C)C,6.76% (inactive)
14,CCN(CC)S(=O)(=O)c1ccc(C(=O)O)cc1,1.78% (inactive)
15,NCc1ccc(S(N)(=O)=O)cc1,-21.3% (inactive)
16,Cn1c(=O)c2c(ncn2CCO)n(C)c1=O,-3.25% (inactive)
17,COc1ccccc1Oc1c(NS(=O)(=O)c2ccc(C(C)(C)C)cc2)nc(-c2ncccn2)nc1OCCO,-22.6% (inactive)
